Screening results deposited in PubChem by The Scripps Research Institute Molecular Screening Center.
The sample as a whole holds a higher share of hits than the screen did.
TbREL1 primary: TbREL1 RNA ligase inhibitors, primary screen, biochemical, FRET fluorescence; RNA-editing ligase 1, mitochondrial (Trypanosoma brucei brucei), P86926; TbREL1 RNA ligation; inhibition, % at 9.66 µM; 0.49% of 89,000 active; AID 1117264, 2014;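 active = inhibition above the mean inhibition across all screened compounds plus 3 SD, cut at about 11% in these data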
Target sequence (P86926 whole entry, looked up): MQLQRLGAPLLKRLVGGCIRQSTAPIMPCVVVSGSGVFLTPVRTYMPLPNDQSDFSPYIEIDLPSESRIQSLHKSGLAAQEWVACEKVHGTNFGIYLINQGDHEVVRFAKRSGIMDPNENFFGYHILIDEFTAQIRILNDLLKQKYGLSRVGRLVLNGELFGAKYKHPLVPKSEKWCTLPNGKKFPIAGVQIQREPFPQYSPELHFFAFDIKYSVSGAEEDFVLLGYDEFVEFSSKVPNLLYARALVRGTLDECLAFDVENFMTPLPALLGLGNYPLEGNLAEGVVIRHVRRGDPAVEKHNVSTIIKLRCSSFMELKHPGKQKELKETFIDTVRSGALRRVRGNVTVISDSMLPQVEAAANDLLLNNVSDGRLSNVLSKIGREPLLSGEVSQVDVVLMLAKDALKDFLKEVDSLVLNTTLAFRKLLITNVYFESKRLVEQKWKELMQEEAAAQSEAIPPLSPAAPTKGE
TbREL1 confirm: TbREL1 RNA ligase inhibitors, confirmation, biochemical, FRET fluorescence, triplicate. inhibition, % at 9.66 µM. 37% of 390 active. shares compounds with TbREL1 primary. TbREL1 RNA ligation;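 active = mean inhibition across replicates above a set limit taken from the earlier primary screen, cut at about 11% in these data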
Of the large screens only hits and unclear results are named; the others gave an inactive call (follow-up assays come after a bar, where shown).

CCCCn1c(NC(=O)c2ccco2)c(C(=O)OCC)c2nc3ccccc3nc21	TbREL1 primary 34 | TbREL1 confirm 45
Brc1csc(N2CCNCC2)n1	none
S=P(c1ccccc1)(c1ccccc1)c1cnc2ccccn12	none
CN1C(=O)[C@@]23C[C@]4(c5c[nH]c6ccccc56)c5ccccc5N(S(=O)(=O)c5ccccc5)[C@@H]4N2C(=O)[C@@H]1SS3	none
CCCCOCCCn1c(N)c(C(=O)OCCOC)c2nc3ccccc3nc21	none
N#CCCn1cc(C(=O)Nc2ccc([N+](=O)[O-])cc2)c(-c2ccccc2)n1	none
O=C(NC(Cc1ccccc1)P(=O)(O)Oc1ccccc1)OCc1ccccc1 (configuration not stated)	none
CO[C@H]([C@H](C)/C=C/N(C)C=O)[C@@H](C)C(=O)CC[C@H](C)[C@H](O)[C@H](C)[C@H]1OC(=O)/C=C/C(C)=C/[C@H](O)[C@H](OC)C[C@@H]2C=CC[C@@H](C[C@H](OC)[C@@H](CO)[C@@H](OC)C[C@@H](OC)[C@@H]1C)O2	none
N#CCCn1cc(C(=O)Nc2ccc(F)cc2)c(-c2ccc([N+](=O)[O-])cc2)n1	TbREL1 primary 11 | TbREL1 confirm inactive
Cc1ccccc1CN1Cc2cnnn2-c2ccccc2C1C#N (configuration not stated)	TbREL1 primary 11 | TbREL1 confirm inactive
Cc1ccccc1-c1ccc2c(c1)CNCc1cnnn1-2	none
CCCCn1c(N)c(C(=O)OCCOC)c2nc3ccccc3nc21	none
CCOC(=O)CC1c2ccccc2-n2nncc2CN1C (configuration not stated)	none
O=C(NC1CC1)c1cn(Cc2ccccc2)nc1-c1ccccc1	none
CC[C@H](C(N)=O)N1CCCC1=O	none
